Screening data deposited in PubChem by National Center for Advancing Translational Sciences (NCATS).
In the library only some 12% were active in any assay of this set; here they are far more common.
BAZ2B block – blocks human BAZ2B. Q9UIF8. AlphaScreen BAZ2B-H3K14Ac peptide displacement. Potency, µM (series often up to 114 µM), for the others: at the highest dose activity change, negative = inhibition, most hits filed as inhibitors. 360,000 compounds, 4.4% hits; note: % is set by controls: 0 for no effect and ±100 for the full control effect; nearly all actives have a fitted effect of over 60% in size
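Multi-concentration screen (max 110 uM) measuring displacement of acetylated histone H3 peptide from BAZ2B by AlphaScreen, using 50 nM protein, 50 nM peptide and 10 ug/mL streptavidin donor plus Ni-chelate acceptor beads.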
L3MBTL1 block – blocks human L3MBTL1 | Q9Y468 | AlphaScreen L3MBTL1–H3K9me1 peptide binding | Potency, µM (highest dose often 57.1 µM), for inactives: top-dose activity, negative = inhibition, actives largely listed as inhibitors | 230,000 compounds, 0.66% hits; note: % is set by controls: 0 for no effect and ±100 for the full control effect; nearly all actives have a fitted effect of over 60% in size
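AlphaScreen proximity signal between nickel-chelate acceptor and streptavidin donor beads (final 10 ug/mL) reports binding of 50 nM L3MBTL1 to 75 nM biotin-H3 K9me1 peptide; complex incubated with compounds 30 min at room temperature; cefsulodin titration as control.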
Sfp inh – blocks B. subtilis Sfp PPTase activity; Q9F4F7; Biochemical Sfp PPTase activity, qHTS; Potency, µM, without a hit: largest response in the series, negative = inhibition, usual class: inhibitors; 310,000 compounds, 3.5% hits;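 note: the enzyme is Sfp with the accession as filed and its product quenches rhodamine fluorescence; 0% = enzyme reaction without inhibitor and -100% = no enzyme wells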
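Fluorescence-quenching assay: 15 nM Sfp-PPTase preincubated 15 min at room temperature with compound, then 5 uM rhodamine-CoA and 12.5 uM BHQ-2-labelled YbbR peptide added. Fluorescence (ex 525/em 598 nm) read at start and after 30 min; difference gives rate.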
G9a inh – G9a (human) methyltransferase inhibition; G9a H3K9 monomethylation, AlphaScreen, 2 h; Potency, µM (doses to about 102 µM), inactives show at the highest dose activity, negative = inhibition, actives largely listed as inhibitors; Q96KQ7; 350,000 compounds, 8.8% hits; note: % is set by controls: 0 for no effect and ±100 for the full control effect; nearly all actives have a fitted effect of over 75% in size
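Step 1: enzyme (final 20 nM) with compound, 15 min RT. Step 2: substrate peptide 500 nM and SAM 20 uM, 2 h RT. Step 3: anti-H3K9me1 antibody and AlphaScreen beads, 10 min, then plate read.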
HP1b chromo inh – HP1-beta chromodomain-methylated histone interaction inhibition | P83916 | AlphaScreen HP1-beta / biotin-H3K9me3 peptide binding | Potency, µM (top dose mostly 114 µM), inactives show at the highest dose activity change, negative = inhibition, hits mostly inhibitors | 390,000 compounds, 0.56% hits; note: nearly all actives have a fitted effect of over 70% in size
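Compound inhibition of the preformed complex between 50 nM HP1-beta and 50 nM biotinylated H3K9me3 peptide was read by AlphaScreen. Buffer was PBS pH 7.4 with 0.01% Tween-20. Incubations ran 30 min at room temperature, with 10 ug/mL donor/acceptor beads.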
JMJD2A Tudor inh – inhibitors of human JMJD2A Tudor domain; AlphaScreen JMJD2A-Tudor / H3K4me3 peptide binding; 390,000 compounds, 4.4% hits; Potency, µM (doses to about 114 µM), for the others: at the highest dose activity change, negative = inhibition, hits mostly inhibitors; AID 504339; O75164; note: % is set by controls: 0 for no effect and ±100 for the full control effect; nearly all actives have a fitted effect of over 50% in size
Target sequence (O75164 whole entry, looked up, the tested form may be a part): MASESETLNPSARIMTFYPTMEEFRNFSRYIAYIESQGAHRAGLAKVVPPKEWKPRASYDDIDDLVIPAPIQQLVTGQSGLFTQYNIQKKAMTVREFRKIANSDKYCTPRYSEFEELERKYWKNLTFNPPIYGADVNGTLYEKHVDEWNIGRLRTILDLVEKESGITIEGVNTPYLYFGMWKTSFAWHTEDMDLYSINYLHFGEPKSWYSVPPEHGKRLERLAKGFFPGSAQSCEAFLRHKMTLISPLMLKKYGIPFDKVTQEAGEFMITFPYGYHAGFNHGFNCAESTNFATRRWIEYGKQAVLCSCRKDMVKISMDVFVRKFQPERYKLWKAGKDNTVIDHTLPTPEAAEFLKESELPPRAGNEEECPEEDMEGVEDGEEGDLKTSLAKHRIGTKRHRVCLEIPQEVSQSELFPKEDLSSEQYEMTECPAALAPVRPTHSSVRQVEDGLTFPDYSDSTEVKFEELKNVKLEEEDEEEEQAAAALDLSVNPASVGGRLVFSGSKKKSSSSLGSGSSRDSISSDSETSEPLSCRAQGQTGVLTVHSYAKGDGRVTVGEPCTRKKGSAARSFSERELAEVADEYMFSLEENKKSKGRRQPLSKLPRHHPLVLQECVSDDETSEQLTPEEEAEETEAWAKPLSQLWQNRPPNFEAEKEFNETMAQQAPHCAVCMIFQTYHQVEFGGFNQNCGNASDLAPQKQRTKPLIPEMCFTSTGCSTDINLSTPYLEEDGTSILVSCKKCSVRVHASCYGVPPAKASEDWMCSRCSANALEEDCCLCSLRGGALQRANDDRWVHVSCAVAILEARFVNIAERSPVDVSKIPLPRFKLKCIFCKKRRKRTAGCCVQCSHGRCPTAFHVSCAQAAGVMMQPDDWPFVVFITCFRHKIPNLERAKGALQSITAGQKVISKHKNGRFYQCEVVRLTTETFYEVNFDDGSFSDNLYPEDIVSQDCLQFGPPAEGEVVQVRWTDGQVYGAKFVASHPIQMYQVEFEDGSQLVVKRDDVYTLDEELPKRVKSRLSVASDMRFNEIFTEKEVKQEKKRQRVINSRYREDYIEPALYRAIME
An asterisk follows results filed as active; ? = inconclusive; · = no result shown; [ ] = dose if it differs, or a comment. Calls come from the whole dose curve; as a rule, active = well fitted curve in the direction sought with a large enough effect; inconclusive = small, poorly fitted or top-dose-only effect, or another doubt; inactive = no such curve, though single readings can be large; an effect the other way counts as inactive or inconclusive. Potency is the fitted concentration of half-maximal effect.

SMILES	BAZ2B block	L3MBTL1 block	Sfp inh	G9a inh	HP1b chromo inh	JMJD2A Tudor inh
CCOc1ccc(/C=C2\SC(=S)N(CCC(=O)Nc3cccc(C(=O)O)c3)C2=O)cc1	50.1µM*	·	-6.4%	79.4µM*	?	35.5µM*
O=C(Oc1cccc2cccnc12)c1ccc(N2C(=O)C3C4CCC(C4)C3C2=O)cc1 (centres undefined)	50.1µM*	-23.7%	?	-6.0%	16.5%	?
COc1cccc(Nc2ncc3nc(CCc4ccccc4)c(=O)n(C4CC4)c3n2)c1	·	·	6.9%	-0.3%[12.7 µM]	·	·
COCCNCCOc1ccc(C)cc1[N+](=O)[O-]	?	·	-3.7%	-40.6%	?	25.1µM*
CCN(CC)CCOc1c(C)cccc1Cl	79.4µM*	·	-5.9%	-6.0%	17.8%	-12.6%
Cn1c(=O)c(C(=O)CN2CCCc3ccccc32)c(N)n(Cc2ccccc2)c1=O	-61.0%	?	-18.3%	?	1.4%	?
O=C(Nc1cccc(Cl)c1N1CCCC1)c1ccc([N+](=O)[O-])o1	?	-17.6%	0.4%	10µM*	-25.2%	?
Cc1[nH]c2ccccc2c1C(=O)COC(=O)C1CC(=O)N(Cc2ccco2)C1 (centres undefined)	-37.6%	-6.7%	-9.1%	?	5.2%	-27.1%
COc1ccc(NC(=O)C/C(C)=N/NC(=O)C(=O)NC(C)C)c(OC)c1	?	-3.2%	-10.5%	·	44.7%	-14.0%
CN1CCN(Cc2ccc(Sc3ccc(Cl)cc3)c([N+](=O)[O-])c2)CC1	31.6µM*	1.6%	?	-44.4%	-28.8%	?
Cc1ccc(NC(=O)C2CCCN(S(=O)(=O)c3cccc4cccnc34)C2)c(Br)c1 (centres undefined)	4.6%	·	·	1.0%[59 µM]	26.1%	-23.4%
Cc1cc(C)c(OCCCCN(C)Cc2ccccc2)c(C)c1	?	1.6%	?	1.26µM*	?	7.08µM*
CC(=O)c1ccc(NC(=O)CSc2ccc3nnc(CCNS(=O)(=O)c4ccc(C)cc4)n3n2)cc1	-17.3%	·	·	-0.4%[59 µM]	59.2%	3.3%
Nc1ccc(O)c(-c2nc3ccccc3s2)c1	-28.1%	?	-5.6%	14.1µM*	-2.2%	-16.2%
COc1ccc(NC(=O)c2c(NC(=O)COc3ccccc3)sc3c2CCC(C)C3)cc1 (centres undefined)	5.1%	·	·	-44.9%[59 µM]	23.4%	-1.7%
Cc1ccc(N2C(=O)C3C4C=CC(CC4)C3C2=O)cc1[N+](=O)[O-] (centres undefined)	79.4µM*	6.1%[2.29 µM]	31.6µM*	-46.4%[0.501 µM]	31.8%	-0.7%
O=C(O)c1cccnc1SCC(=O)N1CCCCCC1	-0.4%	?	5.1%	50.1µM*	51.9%	-17.5%
Cc1ccccc1C(=O)NC(=S)NCc1cccnc1	-18.1%	-8.1%	-2.7%	?	10.4%	-8.3%
CC(C)c1onc(C(=O)NCCc2ccccc2)c1[N+](=O)[O-]	4.4%	·	-4.1%	50.1µM*	21.2%	-16.0%
c1ccc(Cc2ccc(OCCN3CCOCC3)cc2)cc1	-24.6%	-3.3%	-5.6%	-9.4%	20.2%	-24.5%
CCc1cc2c(-c3ccccc3)cc(=O)oc2cc1OCC(C)=O	8.7%	-4.3%[2.29 µM]	2.4%	24.3%[0.501 µM]	62.5%	-1.4%
CCNc1nc(NCC)n2c(SC(C(=O)Nc3cc(C)ccc3OC)c3ccccc3)nnc2n1 (centres undefined)	-11.4%	6.2%	50.1µM*	?	21.5%	-19.3%
CCS(=O)(=O)c1ncc(Cl)c(C(=O)Nc2ccccc2OC)n1	-7.5%	0.8%	6.8%	·	53.1%	-4.8%
CCOCCCNC(=O)c1ccc(NC(=O)N2CCCCc3ccccc32)cc1	-2.8%	·	·	13.3%[59 µM]	25.3%	-8.7%
CCCN1CNc2c(c(=O)[nH]c(=S)n2CCc2cccc(OC)c2OC)C1	·	·	·	·	32.7%	-8.2%
SMILES	BAZ2B block	L3MBTL1 block	Sfp inh	G9a inh	HP1b chromo inh	JMJD2A Tudor inh
O=C(Oc1cccc(C(=S)N2CCCCC2)c1)c1ccccc1	-24.3%	-21.8%	-22.3%	?	18.5%	-6.5%
CCOC(=O)C1=C(C)NC(=O)NC1c1ccc(-c2ccc(Cl)cc2)o1 (centres undefined)	-24.3%	-5.4%	8.1%	-9.2%	14.3%	-25.8%
CCN1CCc2nc3sc(C(=O)c4ccccc4)c(N)c3cc2C1	-33.3%[57.1 µM]	·	·	11.2µM*	-0.5%	?
O=C(O)c1ccccc1-c1nc2cc(Cl)ccc2c(=O)n1O	79.4µM*	-21.3%	17.7%	1.6%	4.4%	-9.7%
CCS(=O)(=O)N1CCc2cc(C(=O)Nc3cccc(C)c3C)ccc21	-28.5%	·	·	-42.6%[59 µM]	-22.3%	?
Cc1n[nH]c(=O)c2c(NC(=O)CSc3nnc(-c4ccncc4)n3C)oc(C)c12	-1.4%	·	26.9%	86.6%	29.8%	?
COc1ccccc1NC(=O)CN1CCN(CC(=O)Nc2ccc(S(N)(=O)=O)cc2)CC1	4.2%	·	14.6%	44.7µM*	23.9%	-9.4%
COc1cc2[nH]c3c(N4CCN(c5ccccn5)CC4)ncnc3c2cc1OC	?	-1.3%	9.6%	44.7µM*	-8.8%	-28.1%
CCN(CCCNC(=O)c1ccc(Sc2ccc(Cl)cc2)c(NC(C)=O)c1)c1ccccc1	-37.7%	·	·	?	0.5%	?
Cc1c(C(=O)Nc2ccccc2[N+](=O)[O-])csc1-c1ccccc1	11.2µM*	?	0.5%	25.1µM*	28.2µM*	?
CCOc1ccc(Nc2c(S(=O)(=O)c3ccc(Cl)cc3)cnc3ccc(OCC)cc23)cc1	-22.6%	·	·	-8.7%[59 µM]	43.1%	-4.7%
COC(=O)c1c(C)oc2ccc(N(C(=O)c3ccncc3)S(=O)(=O)c3cc(C)c(C)cc3C)cc12	-25.9%	·	·	10µM*	12.3%	-30.8%
Cc1ccc(Nc2c(-c3ccncc3)nc3ccc(C)cn23)cc1	-25.2%	·	·	-6.4%[59 µM]	22.4%	-4.8%
